# Shown is part of a subset that was picked to be rich in hits.
# mHTT CaM bind: inhibitors of human mutant huntingtin-calmodulin interaction | P42858 | inhibition, % at 15 µM | AID 1671202 | 190,000 tested, 3.6% active | AlphaScreen His-mHTT/GST-CaM binding, luminescence;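 also: 0% = both proteins with DMSO and 100% = one protein alone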
# Pf apPOL inh: Pf-apPOL DNA polymerase inhibition. Recombinant Pf-apPOL, molecular beacon fluorescence, 1.5 h. inhibition, % at 10 µM. AID 1794808. 210,000 tested, 0.25% active
# * = called active by the depositor; x = no result given; ! = a repeat was not active. Rule as the data show it: active = inhibition above about 50%; inactive = the rest.
SMILES,mHTT CaM bind,Pf apPOL inh
Cc1ccc(NCN2C(=O)C3CC=C(Cl)CC3C2=O)cc1 (configuration not stated),64*,-10
COc1ccc(CN2CCN(C(=O)c3ccc(Cl)s3)CC2)cn1,2,-5
CN(c1ccc(C(=O)Nc2cccnc2)cc1)S(=O)(=O)c1ccccc1,9,0
O=C1CC(SCc2ccc(Cl)cc2)C(=O)N1c1ccccc1 (configuration not stated),x,-10
Cc1cccc(NC(=O)c2ccc3c(c2)n(C)c(=O)c2ccnn23)c1,-5,-11
O=C(NCCc1c[nH]c2ccccc12)c1ccc(Cl)c(N2C(=O)CCS2(=O)=O)c1,9,-2
C[C@@H]1CCC(=O)N(CC[C@H](Oc2ccccc2)c2ccccc2)CC1,26,-3
Cc1cc(C(=O)Nc2cccc(OC(C)C)c2)c(C)o1,51*,-5
Oc1ccc(/C=C/c2ccc(/C=C/c3ccc(O)cc3)c(Br)c2)cc1,x,7
COc1cc(C2CC(=O)Oc3c(C(CCN4CCOCC4)c4ccc(N(C)C)cc4)c(OC)cc(OC)c32)cc(OC)c1OC (configuration not stated),65*,-4
N#Cc1ccccc1NC(=O)CCS(=O)(=O)Cc1ccccc1,-8,-6
O=C(COc1ccccc1F)Nc1nnc(COc2cccc3ccccc23)o1,56*,-140
Brc1csc(CN2CCc3nc(N4CCOCC4)ncc3C2)c1,57*,4
Cc1cccc(CN2CCc3nc(N4CCCC4)ncc3C2)c1,84*,8
CSc1ccc(C2Oc3ccccc3C3=C2C(c2cccs2)n2ncnc2N3)cc1 (configuration not stated),38,-5
CCc1cccc(C)c1NS(=O)(=O)c1cc(Br)cc2c1N(C(=O)C1CC1)CC2,4,-2
COCC(=O)Nc1cc(Cl)c(Cl)cc1Cl,-16,1
COc1ccc(NC(=O)c2ccccc2C)c(OC)c1,-2,0
O=[N+]([O-])c1ccc(-c2cn3c(n2)SCC3)cc1,18,-13
O=C(C=Cc1ccc2ccccc2n1)c1cccc(O)c1,7,-16
O=C(Nc1nc(C(=O)N2CCN(c3cccc(C(F)(F)F)c3)CC2)co1)C1CC1,16,-4
CC1=C(C(=O)Nc2ccc(C)cn2)C(c2ccc(C)cc2)C2=C(CCCC2=O)N1 (configuration not stated),9,0
O=c1c(S(=O)(=O)N2CCCC2)cccn1Cc1ccccc1OC(F)(F)F,-11,-13
O=C(NCCCN1CCOCC1)C(=O)NC1CC1,-6,-2
CC1CCN(CCNc2ccc(-c3nc(-c4ccc(F)cc4)no3)cn2)CC1,51*,-4
SMILES,mHTT CaM bind,Pf apPOL inh
CCc1ccc(CNC(=O)CCC(=O)N2CC3CCCN3c3ccccc32)cc1 (configuration not stated),55*,-2
COc1ccccc1NC(=O)c1ccc(N2CCNC(c3ccccc3)C2)nc1 (configuration not stated),32,1
Cc1cc(C)cc(OCC(=O)N2N=C(c3ccc(Cl)cc3)CC2(O)C(F)(F)F)c1 (configuration not stated),90*,-1
Cc1ccc(CCNC(=O)c2ccc(N3C(=O)NC4CC3(C)Oc3ccccc34)cc2)cc1 (configuration not stated),49,-6
COc1ccc(N2CCN(Cc3nc4cc(Cl)c(Cl)cc4[nH]c3=O)CC2)cc1,53*,0
COc1ccc(-n2nc3c(c2NC(=O)c2ccccc2C(F)(F)F)CSC3)cc1,26,4
Cc1ccsc1CCNS(=O)(=O)c1ccc2[nH]c3c(c2c1)CCCCC3,96*,-2
O=S(=O)(N=C(NS(=O)(=O)c1ccc(Cl)cc1)c1ccccc1)c1ccccc1,-1,2
O=C(NC1CCCC1)c1cccc(C2CCCN(C(=O)Nc3ccc(Cl)cc3)C2)c1 (configuration not stated),-11,-2
Cc1nc2sccn2c1-c1csc(Nc2ccccn2)n1,29,-1
COc1ccc(OC)c(NC(=O)C2CC(=O)N(CCc3c[nH]c4ccc(Cl)cc34)C2)c1 (configuration not stated),81*,1
Fc1ccc(CN2CCC3(CC2)N=C(C2CC2)NO3)cc1,6,1
COc1ccc(-c2csc(Nc3ccc(C)c(C)c3)n2)cc1F,52*,-5
CC1CCC(NC(=O)c2cc(-c3cccnc3)nc3ccccc23)CC1 (configuration not stated),21,-25
Nc1ccc(-c2nc3ccc(-c4ccc5nc(-c6ccc(N)cc6)[nH]c5c4)cc3[nH]2)cc1,100*,-3
Cc1cccc(NC(=O)C2CC(=O)N(CCc3c[nH]c4ccc(Cl)cc34)C2)c1C (configuration not stated),71*,7
O=C(c1cccc(Cl)c1)N1N=C(c2ccc(Cl)cc2)CC1(O)C(F)(F)F (configuration not stated),-4,-2
Cn1cc(S(=O)(=O)Nc2ccc(Oc3c(Cl)cccc3Cl)nc2)cn1,x,-3
CCN(CC)c1ccc(N=C2C(=O)Nc3ccccc32)cc1,100*,-39
CC(=O)NC(=O)c1cc2ccccc2oc1=Nc1ccc(C(C)=O)cc1,-1,6
COCOCCn1cc(CN2CCS(=O)(=O)N(Cc3ccc(-c4ccc(C)cc4)cc3)C(C)C2=O)nn1 (configuration not stated),-4,-19
O=C1CC(c2ccccc2)CC2=C1C(c1ccc(Br)cc1)Nc1ccccc1N2 (configuration not stated),79*,0
Cc1ccc(S(=O)(=O)N2CCc3c(c(-c4nc(-c5ccccc5)no4)nn3C)C2)cc1C,-10,-3
CCCCC(=O)NC(c1ccc(N(C)C)cc1)c1ccc2cccnc2c1O (configuration not stated),100*,1
CCOc1ccccc1NC(=O)C1CCC(CNS(=O)(=O)c2cccs2)CC1 (configuration not stated),6,0
SMILES,mHTT CaM bind,Pf apPOL inh
O=S(=O)(Nc1cc(-c2cccs2)nn1-c1ccc(F)cc1)c1cccc(F)c1,x,-2
COc1cc(/C=C2/C(=O)N(c3ccccc3)N=C2C)c([N+](=O)[O-])cc1OC,0,-5
COc1ccc([C@H]2[C@@H]3C=CCC[C@@]3(C)C(=O)N2Cc2ccccc2)cc1Cl,52*,-3
O=C(c1ccc(OCC2CCN(C(=O)c3ccc(F)c(F)c3)CC2)cc1)N1CCCCC1,-3,-3
CCn1c(CC2CCN(C(=O)CCc3cccc(OC)c3)C2)nc2cccnc21 (configuration not stated),43,-1
Cc1ccc(NC(=O)Cc2nn(C)c(=O)c3ccccc23)cc1F,-7,-4
Cc1nc2ncccn2c1-c1csc(N)n1,-1,x
COc1ccc(CCNC(=O)CNS(=O)(=O)c2cccs2)cc1OC,4,-1
COc1ccc(C2NC(=O)NC(C)=C2C(=O)Nc2ccc(F)c(F)c2)cc1OC (configuration not stated),-1,65*!
Oc1ccc(Oc2ncc(Cl)cc2Cl)cc1,-3,x
Cc1cccn2c(=O)c3cc(C(=O)Nc4ccc(Br)cc4F)sc3nc12,-4,-10
COc1ccc(CN2CC[C@H]3C=CC[C@@H](C(=O)O)[C@H]3C2=O)cc1OC,3,-2
CN(C)c1ccc(C2C(C#N)=C(N)N(c3ccc(Br)cc3)C3=C2C(=O)CCC3)cc1 (configuration not stated),100*,-1
O=[N+]([O-])c1ccc2nc(Cl)c(Cl)nc2c1,30,x
COc1ccc(OC)c(Nc2nc3nonc3nc2Nc2cc(OC)ccc2OC)c1,16,-4
Cc1cccc(OCC(=O)N2CCCC2c2nc(-c3cccc(Cl)c3)no2)c1 (configuration not stated),78*,-5
CC1=Nc2c([nH]c3ccccc23)-c2cc(C)ccc2N1,70*,2
Cc1ccc(Cn2c(CN3CCC(C(=O)NCCN(C)C)CC3)cc3ccccc32)cc1,99*,3
O=C1OC(c2ccccc2Br)=N/C1=C\C=C\c1ccccc1,45,-6
CS(=O)(=O)NCCSCc1ccc(Cl)c(Cl)c1,4,-2

# Source: PubChem (University of Kansas High Throughput Screening Laboratory)
